# Experimental data: the supplement of paper PMC11001985
# Compound: C#CCNC(=O)CCSSCCC(=O)NCCc1ccc(C=O)c(C=O)c1
# Assay: lysine labeling ratio R10:1 (500 µM / 50 µM probe), SILAC-ABPP in living cells; higher = lower intrinsic lysine reactivity toward the probe, active = 2 or less
# Conditions: HeLa; probe concentrations 500 vs 50 µM
# In short: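 Each lysine carries an R value: the filtered median of MS1 peptide ratios of high probe to low probe, with the median then taken over forward and reverse replicates. These came from living SILAC light and heavy HeLa cells in PBS at room temperature labelled with an alkyne-tagged, disulfide-linked lysine probe at 500 µM or 50 µM, in forward and reverse swaps. The lysates were mixed, clicked to biotin-azide, trypsin-digested, captured on neutravidin, released by DTT, alkylated and run by LC-MS/MS on a TIMS-TOF Pro. The highest value allowed is 20.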
# UniProt P05362, sequence (P05362 whole entry): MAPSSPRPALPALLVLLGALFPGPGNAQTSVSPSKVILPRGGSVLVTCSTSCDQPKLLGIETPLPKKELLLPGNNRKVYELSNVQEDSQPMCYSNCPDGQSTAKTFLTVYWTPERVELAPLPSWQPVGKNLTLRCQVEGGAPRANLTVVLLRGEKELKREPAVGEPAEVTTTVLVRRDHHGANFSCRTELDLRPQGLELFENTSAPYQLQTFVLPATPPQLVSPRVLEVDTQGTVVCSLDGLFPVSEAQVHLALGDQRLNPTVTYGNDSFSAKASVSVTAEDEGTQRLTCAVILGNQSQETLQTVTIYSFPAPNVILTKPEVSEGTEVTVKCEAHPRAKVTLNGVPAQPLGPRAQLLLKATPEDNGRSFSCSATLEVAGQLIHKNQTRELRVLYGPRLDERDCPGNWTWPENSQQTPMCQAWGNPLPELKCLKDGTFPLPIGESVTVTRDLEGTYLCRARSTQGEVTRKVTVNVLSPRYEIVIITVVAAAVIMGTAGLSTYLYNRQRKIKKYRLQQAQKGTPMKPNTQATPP
# UniProt P07737, sequence (P07737 whole entry): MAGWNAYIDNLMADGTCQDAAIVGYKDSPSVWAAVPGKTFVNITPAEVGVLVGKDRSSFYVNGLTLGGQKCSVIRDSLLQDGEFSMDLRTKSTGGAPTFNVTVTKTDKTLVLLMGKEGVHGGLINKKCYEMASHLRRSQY
# UniProt Q13421, sequence (Q13421 whole entry): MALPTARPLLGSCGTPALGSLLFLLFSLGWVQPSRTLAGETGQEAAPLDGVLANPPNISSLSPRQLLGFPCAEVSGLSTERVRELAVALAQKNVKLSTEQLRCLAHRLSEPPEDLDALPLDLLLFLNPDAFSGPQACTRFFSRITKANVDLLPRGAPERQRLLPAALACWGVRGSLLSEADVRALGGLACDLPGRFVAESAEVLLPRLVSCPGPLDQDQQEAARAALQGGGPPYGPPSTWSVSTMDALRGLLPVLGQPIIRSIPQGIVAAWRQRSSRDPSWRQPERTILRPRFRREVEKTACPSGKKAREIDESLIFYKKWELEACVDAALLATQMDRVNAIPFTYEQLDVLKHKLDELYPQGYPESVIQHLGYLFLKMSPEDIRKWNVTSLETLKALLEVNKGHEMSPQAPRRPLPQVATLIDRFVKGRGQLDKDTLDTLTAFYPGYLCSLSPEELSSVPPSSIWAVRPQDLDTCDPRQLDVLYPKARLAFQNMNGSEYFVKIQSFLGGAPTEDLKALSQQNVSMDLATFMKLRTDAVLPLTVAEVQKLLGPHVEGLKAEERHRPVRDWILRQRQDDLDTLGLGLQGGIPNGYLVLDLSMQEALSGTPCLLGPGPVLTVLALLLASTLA
# UniProt P23528, sequence (P23528 whole entry): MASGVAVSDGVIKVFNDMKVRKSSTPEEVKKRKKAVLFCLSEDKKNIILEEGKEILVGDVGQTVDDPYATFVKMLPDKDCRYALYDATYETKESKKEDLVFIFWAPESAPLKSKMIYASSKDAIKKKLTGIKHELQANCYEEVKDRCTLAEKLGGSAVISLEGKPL
# UniProt P50991, sequence (P50991 whole entry): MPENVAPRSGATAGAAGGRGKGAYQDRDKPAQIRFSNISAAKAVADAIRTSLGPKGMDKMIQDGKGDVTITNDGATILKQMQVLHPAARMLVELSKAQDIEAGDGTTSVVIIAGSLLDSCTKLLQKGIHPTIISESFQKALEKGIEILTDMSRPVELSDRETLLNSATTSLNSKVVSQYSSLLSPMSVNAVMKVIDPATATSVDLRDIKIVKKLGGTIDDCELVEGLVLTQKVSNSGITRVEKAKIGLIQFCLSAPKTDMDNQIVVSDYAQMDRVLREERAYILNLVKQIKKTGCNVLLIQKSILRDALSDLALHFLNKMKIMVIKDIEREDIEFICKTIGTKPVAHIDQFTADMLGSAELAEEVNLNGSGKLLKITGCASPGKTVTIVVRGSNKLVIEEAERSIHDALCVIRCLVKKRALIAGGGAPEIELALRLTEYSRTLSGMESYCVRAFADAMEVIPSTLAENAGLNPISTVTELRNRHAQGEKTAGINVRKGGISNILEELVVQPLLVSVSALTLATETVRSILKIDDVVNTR
# UniProt P21926, sequence (P21926 whole entry): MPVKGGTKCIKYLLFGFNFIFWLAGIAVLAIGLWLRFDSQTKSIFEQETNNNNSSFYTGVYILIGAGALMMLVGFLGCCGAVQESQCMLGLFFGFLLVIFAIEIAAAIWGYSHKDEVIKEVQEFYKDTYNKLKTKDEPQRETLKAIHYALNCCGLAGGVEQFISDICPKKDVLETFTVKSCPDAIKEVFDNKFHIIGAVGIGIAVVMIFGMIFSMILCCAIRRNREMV
# UniProt P60660, sequence (P60660 whole entry): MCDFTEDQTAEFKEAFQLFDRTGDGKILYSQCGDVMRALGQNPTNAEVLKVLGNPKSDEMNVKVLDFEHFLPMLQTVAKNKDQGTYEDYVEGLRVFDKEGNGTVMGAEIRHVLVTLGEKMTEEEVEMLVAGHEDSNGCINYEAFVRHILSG
# UniProt P06756, sequence (P06756 whole entry): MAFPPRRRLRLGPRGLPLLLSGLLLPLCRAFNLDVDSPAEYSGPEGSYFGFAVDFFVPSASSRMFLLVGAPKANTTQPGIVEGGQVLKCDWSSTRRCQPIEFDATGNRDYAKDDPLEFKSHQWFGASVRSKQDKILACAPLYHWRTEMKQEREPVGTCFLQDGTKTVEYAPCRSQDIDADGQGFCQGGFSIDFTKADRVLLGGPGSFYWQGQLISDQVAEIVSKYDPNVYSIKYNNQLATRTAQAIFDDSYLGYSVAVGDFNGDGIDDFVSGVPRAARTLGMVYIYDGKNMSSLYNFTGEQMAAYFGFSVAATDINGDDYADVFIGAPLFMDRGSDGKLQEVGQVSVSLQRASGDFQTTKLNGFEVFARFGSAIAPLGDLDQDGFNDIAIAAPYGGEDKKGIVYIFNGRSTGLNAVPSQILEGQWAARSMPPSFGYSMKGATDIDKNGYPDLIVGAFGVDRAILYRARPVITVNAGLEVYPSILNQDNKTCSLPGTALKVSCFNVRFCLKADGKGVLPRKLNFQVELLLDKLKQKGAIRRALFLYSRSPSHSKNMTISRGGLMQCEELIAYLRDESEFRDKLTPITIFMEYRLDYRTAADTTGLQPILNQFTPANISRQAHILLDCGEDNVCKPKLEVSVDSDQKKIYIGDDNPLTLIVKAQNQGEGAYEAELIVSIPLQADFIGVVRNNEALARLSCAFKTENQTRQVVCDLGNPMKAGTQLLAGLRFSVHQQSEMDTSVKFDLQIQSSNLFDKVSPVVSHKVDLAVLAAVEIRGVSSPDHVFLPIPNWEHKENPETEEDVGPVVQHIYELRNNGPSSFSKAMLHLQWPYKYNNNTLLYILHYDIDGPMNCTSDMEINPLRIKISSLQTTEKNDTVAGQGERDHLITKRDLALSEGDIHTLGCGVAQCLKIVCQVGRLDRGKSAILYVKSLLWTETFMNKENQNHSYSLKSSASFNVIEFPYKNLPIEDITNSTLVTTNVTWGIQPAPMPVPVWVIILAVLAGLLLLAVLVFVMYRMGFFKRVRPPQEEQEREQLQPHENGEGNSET
# UniProt P15144, sequence (P15144 whole entry): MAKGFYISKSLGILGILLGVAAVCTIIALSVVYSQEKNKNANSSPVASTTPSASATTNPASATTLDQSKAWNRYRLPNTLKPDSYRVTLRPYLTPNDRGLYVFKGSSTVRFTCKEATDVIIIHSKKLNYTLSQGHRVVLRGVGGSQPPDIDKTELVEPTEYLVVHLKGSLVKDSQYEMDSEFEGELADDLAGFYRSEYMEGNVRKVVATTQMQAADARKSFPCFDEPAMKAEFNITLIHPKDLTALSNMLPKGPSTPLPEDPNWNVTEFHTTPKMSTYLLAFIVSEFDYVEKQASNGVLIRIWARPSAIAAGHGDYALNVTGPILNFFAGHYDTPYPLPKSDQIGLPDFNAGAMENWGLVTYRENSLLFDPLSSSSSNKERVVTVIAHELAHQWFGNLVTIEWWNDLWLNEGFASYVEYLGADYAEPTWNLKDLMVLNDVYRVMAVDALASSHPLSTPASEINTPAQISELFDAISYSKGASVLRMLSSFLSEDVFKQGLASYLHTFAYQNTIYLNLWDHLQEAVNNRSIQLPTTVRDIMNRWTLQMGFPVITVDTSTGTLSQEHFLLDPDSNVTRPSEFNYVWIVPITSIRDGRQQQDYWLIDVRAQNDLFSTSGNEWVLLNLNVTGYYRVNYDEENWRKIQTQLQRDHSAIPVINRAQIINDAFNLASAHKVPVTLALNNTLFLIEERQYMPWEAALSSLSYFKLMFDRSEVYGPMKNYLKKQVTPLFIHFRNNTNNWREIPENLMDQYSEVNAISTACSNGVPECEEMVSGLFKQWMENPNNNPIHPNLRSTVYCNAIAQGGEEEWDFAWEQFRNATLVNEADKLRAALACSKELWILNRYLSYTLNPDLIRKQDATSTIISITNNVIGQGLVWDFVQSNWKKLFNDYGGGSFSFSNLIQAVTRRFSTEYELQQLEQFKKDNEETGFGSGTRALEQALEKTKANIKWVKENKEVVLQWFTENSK
# UniProt P26641, sequence (P26641 whole entry): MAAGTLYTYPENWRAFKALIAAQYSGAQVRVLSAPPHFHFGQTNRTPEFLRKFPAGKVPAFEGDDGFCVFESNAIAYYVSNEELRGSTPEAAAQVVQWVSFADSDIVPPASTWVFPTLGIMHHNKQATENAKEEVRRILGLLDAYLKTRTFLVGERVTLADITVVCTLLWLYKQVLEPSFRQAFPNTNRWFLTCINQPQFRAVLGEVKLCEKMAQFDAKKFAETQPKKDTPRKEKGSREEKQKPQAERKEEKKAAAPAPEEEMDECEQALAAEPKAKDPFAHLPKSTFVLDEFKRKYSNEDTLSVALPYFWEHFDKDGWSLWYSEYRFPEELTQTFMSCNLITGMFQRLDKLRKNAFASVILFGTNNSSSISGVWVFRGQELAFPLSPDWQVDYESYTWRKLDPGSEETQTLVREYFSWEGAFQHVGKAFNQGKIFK
row,Target,lysine labeling ratio R10:1
1,CCT4 (lysine site: K21) (UniProt P50991),3.58 (inactive)
2,PFN1 (lysine site: K70) (UniProt P07737),2.2 (inactive)
3,NOTCH2 (lysine site: K1353) (UniProt Q04721),7.44 (inactive)
4,MSLN (lysine site: K559) (UniProt Q13421),2.61 (inactive)
5,LAMC1 (lysine site: K1584) (UniProt P11047),3.72 (inactive)
6,EEF1G (lysine site: K401) (UniProt P26641),2.74 (inactive)
7,CSPG4 (lysine site: K831) (UniProt Q6UVK1),5.17 (inactive)
8,PFN1 (lysine site: K127) (UniProt P07737),2.19 (inactive)
9,HNRNPL (lysine site: K302) (UniProt P14866),1.66 (active)
10,F11R (lysine site: K78) (UniProt Q9Y624),3.33 (inactive)
11,RPL5 (lysine site: K197) (UniProt P46777),1.37 (active)
12,ICAM1 (lysine site: K67) (UniProt P05362),1.69 (active)
13,CFL1 (lysine site: K144) (UniProt P23528),3.15 (inactive)
14,ICAM1 (lysine site: K359) (UniProt P05362),3.71 (inactive)
15,FAT4 (lysine site: K2004) (UniProt Q6V0I7),1.27 (active)
16,UniProt Q15149 (lysine site: K2309),2.6 (inactive)
17,CTTN (lysine site: K235) (UniProt Q14247),1.56 (active)
18,CD9 (lysine site: K135) (UniProt P21926),3.43 (inactive)
19,ANPEP (lysine site: K104) (UniProt P15144),1.17 (active)
20,GALNT7 (lysine site: K624) (UniProt Q86SF2),1.81 (active)
21,SPTBN1 (lysine site: K1459) (UniProt Q01082),0.588 (active)
22,UniProt P60660 (lysine site: K81),3.44 (inactive)
23,ITGAV (lysine site: K400) (UniProt P06756),0.958 (active)
